# Assay results from article PMC11006913.
# Substitutions are numbered along the chain they refer to.
# Key:
# Test in all cases: PBM; 200 nM protein, PBS
# Conditions in all cases: dsDNA, one strand shown
# HESX1 [1] = molecular target: HESX1 (Homo sapiens, UniProt Q9UBX0 95-180, R165K)
# HOXC10 [2] = molecular target: HOXC10 (Homo sapiens, UniProt Q9NYD6 254-340)
# PRRX1 [3] = molecular target: PRRX1 (Homo sapiens, UniProt P54821 80-166, F113S)
# HESX1 [4] = molecular target: HESX1 (Homo sapiens, UniProt Q9UBX0 95-180)
# HESX1 (Homo sapiens, UniProt Q9UBX0 95-180), sequence (Q9UBX0 95-180): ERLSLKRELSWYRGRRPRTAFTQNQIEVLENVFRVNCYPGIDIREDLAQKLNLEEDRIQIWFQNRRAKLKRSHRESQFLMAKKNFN
# HOXC10 [5] = molecular target: HOXC10 (Homo sapiens, UniProt Q9NYD6 254-340, K271E)
# HOXC10 (Homo sapiens, UniProt Q9NYD6 254-340, K271E), sequence (Q9NYD6 254-340 K271E): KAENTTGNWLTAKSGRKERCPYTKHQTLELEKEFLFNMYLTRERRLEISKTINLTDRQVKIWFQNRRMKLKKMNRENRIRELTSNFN
# HESX1 [6] = molecular target: HESX1 (Homo sapiens, UniProt Q9UBX0 95-180, R109Q)
# HESX1 (Homo sapiens, UniProt Q9UBX0 95-180, R109Q), sequence (Q9UBX0 95-180 R109Q): as the sequence (Q9UBX0 95-180) above, with R15Q counted along it
# HESX1 [7] = molecular target: HESX1 (Homo sapiens, UniProt Q9UBX0 95-180, P111T)
# HESX1 (Homo sapiens, UniProt Q9UBX0 95-180, P111T), sequence (Q9UBX0 95-180 P111T): as the sequence (Q9UBX0 95-180) above, with P17T counted along it
# HESX1 [8] = molecular target: HESX1 (Homo sapiens, UniProt Q9UBX0 95-180, F115L)
# HESX1 (Homo sapiens, UniProt Q9UBX0 95-180, F115L), sequence (Q9UBX0 95-180 F115L): as the sequence (Q9UBX0 95-180) above, with F21L counted along it
# PRRX1 [9] = molecular target: PRRX1 (Homo sapiens, UniProt P54821 80-166)
# PRRX1 (Homo sapiens, UniProt P54821 80-166), sequence (P54821 80-166): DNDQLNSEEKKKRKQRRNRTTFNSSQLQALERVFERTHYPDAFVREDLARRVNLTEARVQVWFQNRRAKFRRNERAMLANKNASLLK
# PAX4 [10] = molecular target: T1, PAX4 (Homo sapiens, UniProt O43316 9-242, R200K)
# T1 sequence: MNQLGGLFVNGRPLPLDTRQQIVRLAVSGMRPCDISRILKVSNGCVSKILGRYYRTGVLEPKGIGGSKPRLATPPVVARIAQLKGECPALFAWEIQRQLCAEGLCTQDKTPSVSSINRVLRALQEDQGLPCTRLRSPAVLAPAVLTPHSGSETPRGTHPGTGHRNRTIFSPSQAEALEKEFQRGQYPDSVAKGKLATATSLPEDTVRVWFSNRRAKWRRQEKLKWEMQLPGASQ
# PAX4 [11] = molecular target: T2, PAX4 (Homo sapiens, UniProt O43316 9-242)
# T2 sequence: T1 sequence with K192R
# PAX4 [12] = molecular target: T3, PAX4 (Homo sapiens, UniProt O43316 9-242, R200Q)
# T3 sequence: T1 sequence with K192Q
# PAX4 [13] = molecular target: T4, PAX4 (Homo sapiens, UniProt O43316 9-242, F177V)
# T4 sequence: T1 sequence with F169V, K192R
# PAX4 [14] = molecular target: T5, PAX4 (Homo sapiens, UniProt O43316 9-242, F177Y)
# T5 sequence: T1 sequence with F169Y, K192R
# VAX1 [15] = molecular target: VAX1 (Homo sapiens, UniProt Q5SQQ9 86-172)
# VAX1 (Homo sapiens, UniProt Q5SQQ9 86-172), sequence (Q5SQQ9 86-172): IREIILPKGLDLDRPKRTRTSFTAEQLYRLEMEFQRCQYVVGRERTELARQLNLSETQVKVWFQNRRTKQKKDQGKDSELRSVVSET
# VAX1 [16] = molecular target: VAX1 (Homo sapiens, UniProt Q5SQQ9 86-172, T142I)
# VAX1 (Homo sapiens, UniProt Q5SQQ9 86-172, T142I), sequence (Q5SQQ9 86-172 T142I): as the sequence (Q5SQQ9 86-172) above, with T57I counted along it
# PAX4 [17] = molecular target: T6, PAX4 (Homo sapiens, UniProt O43316 9-242, R227W)
# T6 sequence: T1 sequence with K192R, R219W
# VAX1 [18] = molecular target: VAX1 (Homo sapiens, UniProt Q5SQQ9 86-172, K157R)
# VAX1 (Homo sapiens, UniProt Q5SQQ9 86-172, K157R), sequence (Q5SQQ9 86-172 K157R): as the sequence (Q5SQQ9 86-172) above, with K72R counted along it
# HOXB6 [19] = molecular target: HOXB6 (Homo sapiens, UniProt P17509 132-218, K202E)
# HOXB6 (Homo sapiens, UniProt P17509 132-218, K202E), sequence (P17509 132-218 K202E): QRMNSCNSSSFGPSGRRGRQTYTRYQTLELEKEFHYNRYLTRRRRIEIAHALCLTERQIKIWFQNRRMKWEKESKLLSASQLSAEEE
# HOXA2 [20] = molecular target: HOXA2 (Homo sapiens, UniProt O43364 129-215, R185T)
# HOXA2 (Homo sapiens, UniProt O43364 129-215, R185T), sequence (O43364 129-215 R185T): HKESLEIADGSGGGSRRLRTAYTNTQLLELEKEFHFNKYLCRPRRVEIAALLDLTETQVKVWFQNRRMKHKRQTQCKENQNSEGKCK
# HOXA2 [21] = molecular target: HOXA2 (Homo sapiens, UniProt O43364 129-215, R185K)
# HOXA2 (Homo sapiens, UniProt O43364 129-215, R185K), sequence (O43364 129-215 R185K): as the sequence (O43364 129-215 R185T) above, with T57K counted along it
# HOXA2 [22] = molecular target: HOXA2 (Homo sapiens, UniProt O43364 129-215, Y150S)
# HOXA2 (Homo sapiens, UniProt O43364 129-215, Y150S), sequence (O43364 129-215 Y150S): as the sequence (O43364 129-215 R185T) above, with Y22S, T57R counted along it
# HOXA2 [23] = molecular target: HOXA2 (Homo sapiens, UniProt O43364 129-215)
# HOXA2 (Homo sapiens, UniProt O43364 129-215), sequence (O43364 129-215): as the sequence (O43364 129-215 R185T) above, with T57R counted along it
# HOXB6 [24] = molecular target: HOXB6 (Homo sapiens, UniProt P17509 132-218)
# HOXB6 (Homo sapiens, UniProt P17509 132-218), sequence (P17509 132-218): as the sequence (P17509 132-218 K202E) above, with E71K counted along it
# ALX4 [25] = molecular target: ALX4 (Homo sapiens, UniProt Q9H161 200-286)
# ALX4 (Homo sapiens, UniProt Q9H161 200-286), sequence (Q9H161 200-286): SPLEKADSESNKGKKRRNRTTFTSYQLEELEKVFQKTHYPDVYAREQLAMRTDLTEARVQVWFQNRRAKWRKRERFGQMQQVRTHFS
# ALX4 [26] = molecular target: ALX4 (Homo sapiens, UniProt Q9H161 200-286, Q225E)
# ALX4 (Homo sapiens, UniProt Q9H161 200-286, Q225E), sequence (Q9H161 200-286 Q225E): as the sequence (Q9H161 200-286) above, with Q26E counted along it
# HOXA7 [27] = molecular target: HOXA7 (Homo sapiens, UniProt P31268 116-202)
# HOXA7 (Homo sapiens, UniProt P31268 116-202), sequence (P31268 116-202): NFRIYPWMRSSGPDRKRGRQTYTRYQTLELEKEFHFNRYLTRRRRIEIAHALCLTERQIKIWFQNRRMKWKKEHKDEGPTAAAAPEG
# HOXA7 [28] = molecular target: HOXA7 (Homo sapiens, UniProt P31268 116-202, W177C)
# HOXA7 (Homo sapiens, UniProt P31268 116-202, W177C), sequence (P31268 116-202 W177C): as the sequence (P31268 116-202) above, with W62C counted along it
# MSX2 [29] = molecular target: MSX2 (Homo sapiens, UniProt P35548 130-214, R199I)
# MSX2 (Homo sapiens, UniProt P35548 130-214, R199I), sequence (P35548 130-214 R199I): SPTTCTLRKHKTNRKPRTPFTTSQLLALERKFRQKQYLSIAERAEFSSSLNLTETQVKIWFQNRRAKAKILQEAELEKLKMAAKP
# ALX1 [30] = molecular target: ALX1 (Homo sapiens, UniProt Q15699 118-204, L144V)
# ALX1 (Homo sapiens, UniProt Q15699 118-204, L144V), sequence (Q15699 118-204 L144V): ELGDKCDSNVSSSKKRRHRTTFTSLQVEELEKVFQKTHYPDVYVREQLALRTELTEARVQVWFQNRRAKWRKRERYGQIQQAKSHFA
# ALX1 [31] = molecular target: ALX1 (Homo sapiens, UniProt Q15699 118-204, L144R)
# ALX1 (Homo sapiens, UniProt Q15699 118-204, L144R), sequence (Q15699 118-204 L144R): as the sequence (Q15699 118-204 L144V) above, with V27R counted along it
# MSX2 [32] = molecular target: MSX2 (Homo sapiens, UniProt P35548 130-214)
# MSX2 (Homo sapiens, UniProt P35548 130-214), sequence (P35548 130-214): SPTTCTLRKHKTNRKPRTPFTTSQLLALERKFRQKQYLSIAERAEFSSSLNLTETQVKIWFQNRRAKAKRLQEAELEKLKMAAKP
# PROP1 [33] = molecular target: PROP1 (Homo sapiens, UniProt O75360 56-141)
# PROP1 (Homo sapiens, UniProt O75360 56-141), sequence (O75360 56-141): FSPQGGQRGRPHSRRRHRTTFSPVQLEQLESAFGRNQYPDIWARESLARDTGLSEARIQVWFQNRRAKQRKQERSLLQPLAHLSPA
# PROP1 [34] = molecular target: PROP1 (Homo sapiens, UniProt O75360 56-141, R99H)
# PROP1 (Homo sapiens, UniProt O75360 56-141, R99H), sequence (O75360 56-141 R99H): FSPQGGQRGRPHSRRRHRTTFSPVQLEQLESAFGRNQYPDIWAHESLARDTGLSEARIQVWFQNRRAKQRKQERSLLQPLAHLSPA
# ALX3 = ALX3 (Homo sapiens, UniProt O95076 139-225, L168V)
# ALX3, sequence (O95076 139-225 L168V): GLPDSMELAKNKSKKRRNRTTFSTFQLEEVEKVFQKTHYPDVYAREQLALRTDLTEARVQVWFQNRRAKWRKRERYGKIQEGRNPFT
# PROP1 [35] = molecular target: PROP1 (Homo sapiens, UniProt O75360 56-141, F88S)
# PROP1 (Homo sapiens, UniProt O75360 56-141, F88S), sequence (O75360 56-141 F88S): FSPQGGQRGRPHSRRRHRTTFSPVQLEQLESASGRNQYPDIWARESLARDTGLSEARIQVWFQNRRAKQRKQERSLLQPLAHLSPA
# MSX2 [36] = molecular target: MSX2 (Homo sapiens, UniProt P35548 130-214, F161Y)
# MSX2 (Homo sapiens, UniProt P35548 130-214, F161Y), sequence (P35548 130-214 F161Y): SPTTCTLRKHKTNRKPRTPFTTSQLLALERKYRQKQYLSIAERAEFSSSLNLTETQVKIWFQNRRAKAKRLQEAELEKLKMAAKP
# ALX1 [37] = molecular target: ALX1 (Homo sapiens, UniProt Q15699 118-204)
# ALX1 (Homo sapiens, UniProt Q15699 118-204), sequence (Q15699 118-204): as the sequence (Q15699 118-204 L144V) above, with V27L counted along it
# HESX1 (Homo sapiens, UniProt Q9UBX0 95-180, R165K), sequence (Q9UBX0 95-180 R165K): as the sequence (Q9UBX0 95-180) above, with R71K counted along it
# PRRX1 (Homo sapiens, UniProt P54821 80-166, F113S), sequence (P54821 80-166 F113S): as the sequence (P54821 80-166) above, with F34S counted along it
# HOXC10 (Homo sapiens, UniProt Q9NYD6 254-340), sequence (Q9NYD6 254-340): as the sequence (Q9NYD6 254-340 K271E) above, with E18K counted along it
sequence,measurement,setting,value
CGGCTAGC,binding signal,HESX1 [1],"6.5 upbm affinity estimate (log intensity, higher = more binding, comparable within an allelic series)"
same,binding signal,HOXC10 [2],"9.98 upbm affinity estimate (log intensity, higher = more binding, comparable within an allelic series)"
same,binding signal,PRRX1 [3],"9.18 upbm affinity estimate (log intensity, higher = more binding, comparable within an allelic series)"
same,binding signal,HESX1 [4],"6.49 upbm affinity estimate (log intensity, higher = more binding, comparable within an allelic series)"
same,binding signal,HOXC10 [5],"10 upbm affinity estimate (log intensity, higher = more binding, comparable within an allelic series)"
same,binding signal,HESX1 [6],"6.39 upbm affinity estimate (log intensity, higher = more binding, comparable within an allelic series)"
same,binding signal,HESX1 [7],"6.54 upbm affinity estimate (log intensity, higher = more binding, comparable within an allelic series)"
same,binding signal,HESX1 [8],"6.45 upbm affinity estimate (log intensity, higher = more binding, comparable within an allelic series)"
same,binding signal,PRRX1 [9],"9.46 upbm affinity estimate (log intensity, higher = more binding, comparable within an allelic series)"
GCCGGCGA,binding signal,HESX1 [1],"6.47 upbm affinity estimate (log intensity, higher = more binding, comparable within an allelic series)"
same,binding signal,PAX4 [10],"9.18 upbm affinity estimate (log intensity, higher = more binding, comparable within an allelic series)"
same,binding signal,PRRX1 [3],"9.26 upbm affinity estimate (log intensity, higher = more binding, comparable within an allelic series)"
same,binding signal,PAX4 [11],"9.12 upbm affinity estimate (log intensity, higher = more binding, comparable within an allelic series)"
same,binding signal,HESX1 [4],"6.42 upbm affinity estimate (log intensity, higher = more binding, comparable within an allelic series)"
same,binding signal,PAX4 [12],"9.11 upbm affinity estimate (log intensity, higher = more binding, comparable within an allelic series)"
same,binding signal,PAX4 [13],"9.13 upbm affinity estimate (log intensity, higher = more binding, comparable within an allelic series)"
same,binding signal,PAX4 [14],"9.03 upbm affinity estimate (log intensity, higher = more binding, comparable within an allelic series)"
same,binding signal,HESX1 [6],"6.45 upbm affinity estimate (log intensity, higher = more binding, comparable within an allelic series)"
same,binding signal,VAX1 [15],"6.87 upbm affinity estimate (log intensity, higher = more binding, comparable within an allelic series)"
same,binding signal,HESX1 [7],"6.41 upbm affinity estimate (log intensity, higher = more binding, comparable within an allelic series)"
same,binding signal,HESX1 [8],"6.43 upbm affinity estimate (log intensity, higher = more binding, comparable within an allelic series)"
same,binding signal,VAX1 [16],"7.22 upbm affinity estimate (log intensity, higher = more binding, comparable within an allelic series)"
same,binding signal,PAX4 [17],"9.19 upbm affinity estimate (log intensity, higher = more binding, comparable within an allelic series)"
same,binding signal,PRRX1 [9],"9.42 upbm affinity estimate (log intensity, higher = more binding, comparable within an allelic series)"
same,binding signal,VAX1 [18],"7.26 upbm affinity estimate (log intensity, higher = more binding, comparable within an allelic series)"
CAGGCCGG,binding signal,HESX1 [1],"6.44 upbm affinity estimate (log intensity, higher = more binding, comparable within an allelic series)"
same,binding signal,HOXB6 [19],"8.91 upbm affinity estimate (log intensity, higher = more binding, comparable within an allelic series)"
same,binding signal,HESX1 [4],"6.33 upbm affinity estimate (log intensity, higher = more binding, comparable within an allelic series)"
same,binding signal,HOXA2 [20],"7.05 upbm affinity estimate (log intensity, higher = more binding, comparable within an allelic series)"
same,binding signal,HOXA2 [21],"10.1 upbm affinity estimate (log intensity, higher = more binding, comparable within an allelic series)"
same,binding signal,HESX1 [6],"6.48 upbm affinity estimate (log intensity, higher = more binding, comparable within an allelic series)"
same,binding signal,HESX1 [7],"6.33 upbm affinity estimate (log intensity, higher = more binding, comparable within an allelic series)"
same,binding signal,HESX1 [8],"6.4 upbm affinity estimate (log intensity, higher = more binding, comparable within an allelic series)"
same,binding signal,HOXA2 [22],"10.3 upbm affinity estimate (log intensity, higher = more binding, comparable within an allelic series)"
same,binding signal,HOXA2 [23],"7.13 upbm affinity estimate (log intensity, higher = more binding, comparable within an allelic series)"
same,binding signal,HOXB6 [24],"8.84 upbm affinity estimate (log intensity, higher = more binding, comparable within an allelic series)"
GAGCAGCC,binding signal,HESX1 [1],"6.52 upbm affinity estimate (log intensity, higher = more binding, comparable within an allelic series)"
same,binding signal,ALX4 [25],"8.07 upbm affinity estimate (log intensity, higher = more binding, comparable within an allelic series)"
same,binding signal,ALX4 [26],"8.24 upbm affinity estimate (log intensity, higher = more binding, comparable within an allelic series)"
same,binding signal,HESX1 [4],"6.51 upbm affinity estimate (log intensity, higher = more binding, comparable within an allelic series)"
same,binding signal,HESX1 [6],"6.47 upbm affinity estimate (log intensity, higher = more binding, comparable within an allelic series)"
same,binding signal,HESX1 [7],"6.43 upbm affinity estimate (log intensity, higher = more binding, comparable within an allelic series)"
same,binding signal,HESX1 [8],"6.53 upbm affinity estimate (log intensity, higher = more binding, comparable within an allelic series)"
AGCTGCCT,binding signal,HESX1 [1],"6.48 upbm affinity estimate (log intensity, higher = more binding, comparable within an allelic series)"
same,binding signal,HOXA7 [27],"8.26 upbm affinity estimate (log intensity, higher = more binding, comparable within an allelic series)"
same,binding signal,HESX1 [4],"6.48 upbm affinity estimate (log intensity, higher = more binding, comparable within an allelic series)"
same,binding signal,HESX1 [6],"6.53 upbm affinity estimate (log intensity, higher = more binding, comparable within an allelic series)"
same,binding signal,HESX1 [7],"6.48 upbm affinity estimate (log intensity, higher = more binding, comparable within an allelic series)"
same,binding signal,HESX1 [8],"6.43 upbm affinity estimate (log intensity, higher = more binding, comparable within an allelic series)"
same,binding signal,HOXA7 [28],"8.25 upbm affinity estimate (log intensity, higher = more binding, comparable within an allelic series)"
ACCAAATA,binding signal,HESX1 [1],"7.74 upbm affinity estimate (log intensity, higher = more binding, comparable within an allelic series)"
same,binding signal,HOXC10 [2],"10.8 upbm affinity estimate (log intensity, higher = more binding, comparable within an allelic series)"
same,binding signal,HESX1 [4],"7.83 upbm affinity estimate (log intensity, higher = more binding, comparable within an allelic series)"
same,binding signal,HESX1 [7],"7.46 upbm affinity estimate (log intensity, higher = more binding, comparable within an allelic series)"
CCCAGTGC,binding signal,HESX1 [1],"6.38 upbm affinity estimate (log intensity, higher = more binding, comparable within an allelic series)"
same,binding signal,ALX4 [25],"8 upbm affinity estimate (log intensity, higher = more binding, comparable within an allelic series)"
same,binding signal,ALX4 [26],"8.11 upbm affinity estimate (log intensity, higher = more binding, comparable within an allelic series)"
same,binding signal,HESX1 [4],"6.3 upbm affinity estimate (log intensity, higher = more binding, comparable within an allelic series)"
same,binding signal,HESX1 [6],"6.56 upbm affinity estimate (log intensity, higher = more binding, comparable within an allelic series)"
same,binding signal,HESX1 [7],"6.45 upbm affinity estimate (log intensity, higher = more binding, comparable within an allelic series)"
same,binding signal,HESX1 [8],"6.56 upbm affinity estimate (log intensity, higher = more binding, comparable within an allelic series)"
AATTATCA,binding signal,HESX1 [1],"11.4 upbm affinity estimate (log intensity, higher = more binding, comparable within an allelic series)"
same,binding signal,PRRX1 [3],"11.2 upbm affinity estimate (log intensity, higher = more binding, comparable within an allelic series)"
same,binding signal,HESX1 [4],"11.5 upbm affinity estimate (log intensity, higher = more binding, comparable within an allelic series)"
same,binding signal,MSX2 [29],"12.3 upbm affinity estimate (log intensity, higher = more binding, comparable within an allelic series)"
same,binding signal,ALX1 [30],"11.3 upbm affinity estimate (log intensity, higher = more binding, comparable within an allelic series)"
same,binding signal,ALX1 [31],"11.1 upbm affinity estimate (log intensity, higher = more binding, comparable within an allelic series)"
same,binding signal,MSX2 [32],"13.3 upbm affinity estimate (log intensity, higher = more binding, comparable within an allelic series)"
same,binding signal,PAX4 [14],"10.9 upbm affinity estimate (log intensity, higher = more binding, comparable within an allelic series)"
same,binding signal,PROP1 [33],"11 upbm affinity estimate (log intensity, higher = more binding, comparable within an allelic series)"
same,binding signal,HESX1 [6],"8.56 upbm affinity estimate (log intensity, higher = more binding, comparable within an allelic series)"
same,binding signal,PROP1 [34],"10.6 upbm affinity estimate (log intensity, higher = more binding, comparable within an allelic series)"
same,binding signal,HESX1 [7],"10.1 upbm affinity estimate (log intensity, higher = more binding, comparable within an allelic series)"
same,binding signal,ALX3,"9.73 upbm affinity estimate (log intensity, higher = more binding, comparable within an allelic series)"
same,binding signal,PROP1 [35],"7.71 upbm affinity estimate (log intensity, higher = more binding, comparable within an allelic series)"
same,binding signal,MSX2 [36],"13 upbm affinity estimate (log intensity, higher = more binding, comparable within an allelic series)"
same,binding signal,HESX1 [8],"7.79 upbm affinity estimate (log intensity, higher = more binding, comparable within an allelic series)"
same,binding signal,ALX1 [37],"12 upbm affinity estimate (log intensity, higher = more binding, comparable within an allelic series)"
same,binding signal,PRRX1 [9],"13.3 upbm affinity estimate (log intensity, higher = more binding, comparable within an allelic series)"
